# Measured values reported in the antibiotic and cytotoxicity screens of Wong et al. (2023).
# In all, about 39,000 compounds went through this assay and about 3,300 (8.5%) were called active. What follows is part of a selection rich in actives, with near analogues and random picks from the rest.
# System: HepG2
# Assay: cytotoxicity call (relative viability < 0.9)
# Conditions: 10 µM
row,SMILES,cytotoxicity call
1,C[C@@H]1CCCCO[C@H](CN(C)Cc2ccc(C(F)(F)F)cc2)[C@@H](C)CN([C@H](C)CO)C(=O)c2cc(NS(C)(=O)=O)ccc2O1,inactive
2,C[C@@H]1CN([C@@H](C)CO)C(=O)Cc2cc(NC(=O)Nc3cccc4ccccc34)ccc2O[C@@H]1CN(C)Cc1ccc(C(F)(F)F)cc1,active
3,C[C@@H]1CCCCO[C@@H](CN(C)C(=O)Nc2cccc3ccccc23)[C@H](C)CN([C@@H](C)CO)C(=O)c2cc(NC(=O)NC3CCCCC3)ccc2O1,inactive
4,CNC[C@@H](O)c1ccc(O)c(O)c1,inactive
5,C[C@@H]1CN([C@@H](C)CO)C(=O)Cc2cc(NC(=O)Cc3cn(C)c4ccccc34)ccc2O[C@@H]1CN(C)C(=O)Nc1ccc(C(F)(F)F)cc1,inactive
6,C[C@@H]1CCCCO[C@@H](CN(C)C(=O)Nc2ccc(C(F)(F)F)cc2)[C@H](C)CN([C@@H](C)CO)C(=O)c2cc(NS(=O)(=O)c3ccc(F)cc3)ccc2O1,active
7,C[C@H]1CN([C@@H](C)CO)C(=O)Cc2cc(NC(=O)Cc3cn(C)c4ccccc34)ccc2O[C@H]1CN(C)C(=O)Nc1ccc(C(F)(F)F)cc1,inactive
8,C[C@H]1CCCCO[C@H](CN(C)S(C)(=O)=O)[C@@H](C)CN([C@@H](C)CO)C(=O)c2cc(NS(=O)(=O)c3cn(C)cn3)ccc2O1,inactive
9,Cc1noc(C)c1S(=O)(=O)Nc1ccc2c(c1)C(=O)N([C@@H](C)CO)C[C@H](C)[C@@H](CN(C)CC1CCCCC1)OCCCC[C@@H](C)O2,inactive
10,CC(C)c1nc2cc3sc(C(C)C)nc3cc2s1,inactive
11,COc1cc(-c2coc3cc(OCc4ccccc4)c(OC)c(O)c3c2=O)cc(OCc2ccccc2)c1OC,inactive
12,O=C1c2ccccc2[C@@]2(Cc3ccccc3N(CC(F)(F)F)C2=O)[C@H](c2ccc(CO)cc2)N1Cc1ccccc1,inactive
13,C=C1C(=O)OC2C1CCC(C)=CCCC1(C)OC21 (stereo not given),active
14,COc1cc2c(cc1OC)CN(CCc1ccc(NC(=O)c3cc(OC)c(OC)cc3NC(=O)c3cnc4ccccc4c3)cc1)CC2,active
15,COc1ccc(S(=O)(=O)Nc2ccc3c(c2)C(=O)N([C@H](C)CO)C[C@H](C)[C@H](CN(C)Cc2ccc(Cl)c(Cl)c2)OCCCC[C@H](C)O3)cc1,inactive
16,OC[C@H]1CCCN1CC1CC1,inactive
17,C[C@H](CO)N1C[C@H](C)[C@H](CN(C)S(C)(=O)=O)Oc2ccc(NS(C)(=O)=O)cc2CC1=O,inactive
18,Cc1noc(C)c1NC(=O)N(C)C[C@H]1OCCCC[C@@H](C)Oc2ccc(NC(=O)CCC(F)(F)F)cc2C(=O)N([C@H](C)CO)C[C@@H]1C,inactive
19,COc1ccc(-c2cc(=O)c3c(O)c(OC)c(OC)c(OC)c3o2)cc1,active
20,Cc1ccc(S(=O)(=O)Nc2ccc3c(c2)C(=O)N([C@H](C)CO)C[C@H](C)[C@H](CN(C)CC2CCCCC2)OCCCC[C@@H](C)O3)cc1,inactive
21,C[C@@H]1CN([C@H](C)CO)C(=O)c2cccc(NC(=O)Nc3ccccc3)c2O[C@@H]1CN(C)Cc1ccc(Cl)c(Cl)c1,inactive
22,Cc1noc(C)c1NC(=O)Nc1ccc2c(c1)C(=O)N([C@H](C)CO)C[C@@H](C)[C@H](CN(C)C(=O)C1CCCCC1)OCCCC[C@@H](C)O2,inactive
23,CO[C@H]1CN(C)C(=O)c2ccc(NS(=O)(=O)CC(F)(F)F)cc2OC[C@H](C)N(C(=O)NC(C)C)C[C@@H]1C,inactive
24,COc1cccc(NC(=O)N(C)C[C@H]2Oc3cc(C#CC4(O)CCCC4)ccc3S(=O)(=O)N([C@@H](C)CO)C[C@@H]2C)c1,inactive
25,CC(=O)N1CCC2(CC1)NC(=O)NC2=O,inactive
26,C[C@@H]1CN([C@@H](C)CO)C(=O)CCCn2nncc2CO[C@H]1CN(C)C(=O)Nc1ccc2c(c1)OCCO2,inactive
27,C[C@H]1CCCCO[C@@H](CN(C)Cc2ccc(C(F)(F)F)cc2)[C@@H](C)CN([C@@H](C)CO)C(=O)c2cc(NS(C)(=O)=O)ccc2O1,inactive
28,Cc1ccc(S(=O)(=O)Nc2ccc3c(c2)C(=O)N([C@H](C)CO)C[C@H](C)[C@H](CN(C)C(=O)CCC(F)(F)F)OCCCC[C@@H](C)O3)cc1,inactive
29,CCC(=O)N(C)C[C@H]1Oc2ncc(C#C[C@H](C)O)cc2C(=O)N([C@H](C)CO)C[C@@H]1C,inactive
30,C[C@H](CO)N1C[C@H](C)[C@@H](CN(C)C(=O)Nc2ccc(C(F)(F)F)cc2)Oc2c(NC(=O)c3ccc(-c4nccs4)cc3)cccc2C1=O,inactive
